Rows were chosen to be rich in hits. Some 12% of all compounds tested hit in one or more screens of this group.
PLK1 PBD block – inhibitors of human PLK1 polo-box domain binding; Plk1 PBD binding of FITC phosphopeptide, fluorescence polarization; P53350; actives 2.8% (n = 360,000); Potency, µM, for inactives: max response, negative = inhibition, usual class: inhibitors; AID 720504; note: series mostly up to about 57 µM; nearly all actives have a fitted effect of over 65% in size
ALDH1A1 block – blocks purified human ALDH1A1 activity; P00352; AID 1030; actives 7.3% (n = 220,000); Purified ALDH1A1, NADH fluorescence, propionaldehyde substrate; Potency, µM (highest dose often 75.3 µM), for the others: at the highest dose activity, negative = inhibition, actives largely listed as inhibitors; active = well fitted inhibition curve with a large enough effect, not every such curve was filed as active; inconclusive = small, poorly fitted or top-dose-only effect, or another doubt; inactive = no such curve, though single readings can be large or run the other way;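 note: plate controls were no enzyme wells and a reference inhibitor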
Target sequence (P00352 whole entry, looked up): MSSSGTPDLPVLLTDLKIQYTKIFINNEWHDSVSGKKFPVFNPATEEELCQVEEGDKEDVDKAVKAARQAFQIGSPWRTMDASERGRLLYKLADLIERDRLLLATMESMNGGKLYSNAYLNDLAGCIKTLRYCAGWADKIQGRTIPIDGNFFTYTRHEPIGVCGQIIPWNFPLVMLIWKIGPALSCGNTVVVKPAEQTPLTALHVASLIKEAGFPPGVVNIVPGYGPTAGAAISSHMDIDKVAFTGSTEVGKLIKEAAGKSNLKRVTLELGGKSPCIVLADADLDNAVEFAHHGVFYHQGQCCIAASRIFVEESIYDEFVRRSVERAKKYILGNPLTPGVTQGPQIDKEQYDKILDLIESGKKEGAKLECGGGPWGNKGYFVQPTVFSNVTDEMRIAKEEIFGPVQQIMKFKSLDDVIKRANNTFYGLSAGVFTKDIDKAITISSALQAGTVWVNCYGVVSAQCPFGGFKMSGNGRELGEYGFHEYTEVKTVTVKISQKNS
VP16 counter – counter-screen for ROR gamma inhibitors: Gal4-VP16 reporter | Drosophila S2 Gal4-VP16 UAS-luciferase, luminescence, 20 h | Potency, µM (doses to about 53.6 µM), without a hit: at the highest dose activity, negative = inhibition, most hits filed as inhibitors | actives 3.5% (n = 310,000) | AID 2546;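 note: Gal4-VP16 expression switched on by copper sulfate through the metallothionein promoter; nearly all actives have a fitted effect of over 50% in size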
Sfp PPTase inh – Sfp phosphopantetheinyl transferase inhibition; Q9F4F7; Biochemical Sfp PPTase activity, qHTS; Potency, µM, inactives show largest response in the series, negative = inhibition, most hits filed as inhibitors; actives 3.5% (n = 310,000);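 note: the enzyme is Sfp with the accession as filed and its product quenches rhodamine fluorescence; 0% = enzyme reaction without inhibitor and -100% = no enzyme wells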
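After 15 min at room temperature with compound, 15 nM Sfp received 5 uM rhodamine-CoA plus 12.5 uM BHQ-2-ybbR (50 mM Hepes pH 7.6, 10 mM MgCl2). Rate came from the fluorescence difference over 30 min, ex 525/em 598 nm.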
RORgamma inh – ROR gamma (mouse) transcription inhibition; P51450; actives 5.4% (n = 310,000); Potency, µM (highest dose often 53.6 µM), without a hit: top-dose activity change, negative = inhibition, most hits filed as inhibitors; AID 2551; Drosophila S2 Gal4-RORgamma UAS-luciferase reporter, 20 h; note: nearly all actives have a fitted effect of over 60% in size
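Stably transfected Drosophila Schneider cells are the test system, with ROR gamma fused to Gal4 and luciferase under UAS control; luminescence is read after 20 hr of 700 uM copper sulfate induction at ambient temperature.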
* = called active by the depositor; ? = inconclusive; . = no result given; ! = not active in a repeat; [ ] = dose if it differs, or a comment. Unless noted, calls come from the whole dose curve; as a rule, active = well fitted curve in the direction sought with a large enough effect; inconclusive = small, poorly fitted or top-dose-only effect, or another doubt; inactive = no such curve, though single readings can be large; an effect the other way counts as inactive or inconclusive. Unless noted, % is set by controls: 0 for no effect and ±100 for the full control effect; potency is the fitted concentration of half-maximal effect.

SMILES	PLK1 PBD block	ALDH1A1 block	VP16 counter	Sfp PPTase inh	RORgamma inh
O=C(N/N=C/c1cccc2ccccc12)c1cc2ccccc2o1	-13%	.	.	5%	.
CCS(=O)(=O)c1ncc(Cl)c(C(=O)Nc2ccc(S(=O)(=O)N(C)c3ccccc3)cc2)n1	?	.	2.8µM*	?	2.8µM*
CCC12CCCN3CCC4(C(=C(C(=O)OC)C1)Nc1ccccc14)C32 (stereo not drawn)	-4%	20µM*	0%	-1%	-10%
CCc1cc2c3c(c1)C(C)CC(C)(C)N3C(=O)/C2=C1\SC(=O)NC1=O (stereo not drawn)	30µM*	.	-3%	6%	29%
Cc1ccc(OCC(=O)Sc2ccc(C)cc2)cc1	6µM*	8%	16%	1%	5%
COc1ccc(O)c(C(=O)c2cc(C#N)c(=O)n(CC3CCCO3)c2)c1 (stereo not drawn)	-12%	25µM*	-10%	7%	28%
Cc1ccc(S(=O)(=O)/C(=C/Cl)NC(=O)c2ccccc2)cc1	-15%	7.9µM*	?	10%	?
Cc1nc2cc(N3CCN(C)CC3)c(NC(=O)Cc3ccccc3)cc2c(=O)n1Cc1ccccc1	-2%	18µM*	?	5%	7.1µM*
C=CCN1C(=O)C(Cc2ccc(C)cc2)S/C1=N/N=C/c1ccco1 (stereo not drawn)	1%	?	-8%[0.365 µM]	?	-5%
COc1ccccc1OCc1ccc(C(=O)N2CCOCC2)o1	0%	25µM*	-6%	0%	-4%
Cc1cccc(CCNC(=O)C2CCC(CNS(=O)(=O)c3cccs3)CC2)c1 (stereo not drawn)	-6%	1.8µM*	-4%	17%	7%
N#CC1=C(N)NC(SCc2ccccc2)=C(C#N)C12CCCC2	?	25µM*	-13%	-1%	44%
COc1cccc(-c2nnc(NC(=O)c3ccc(S(=O)(=O)N4CCOCC4)cc3)o2)c1	1%	11%	0.89µM*	7%	0.5µM*
CC(C)COc1ccc(C(=O)OCCN2CCCCC2)cc1	-6%	.	-11%	6%	19%
COc1cc(/C=N/NC(=S)NCCN2CCOCC2)ccc1O	-4%	3%	-10%	50µM*	?
CCN1CCN(C(=S)Nc2cc(S(=O)(=O)N(CC)CC)ccc2C)CC1	-8%	?	-1%	6%	2%
CC(=O)Nc1ccc(S(=O)(=O)NC2(C(F)(F)F)NC(=O)N(c3ccc(C)cc3)C2=O)cc1 (stereo not drawn)	-16%	.	-14%	7%	1%
COc1ccccc1CN(C)C[C@@H]1OCc2cnnn2CCCC(=O)N([C@@H](C)CO)C[C@H]1C	4%	.	.	.	.
C[C@@H]1CN([C@@H](C)CO)C(=O)c2cc(Br)cnc2O[C@H]1CN(C)Cc1cccc(C(=O)O)c1	-20%	.	.	.	.
Cc1cc(C)c2c(=O)n3c(nc2c1)C(C)NC(=O)c1cccnc1-3 (stereo not drawn)	-5%	.	.	.	.
O=C(c1ccco1)N1CCN(Cc2nc(Cc3ccccc3)no2)CC1	-15%	22µM*	-2%	-1%	-3%
CC1(C)OC(=O)C(=CNc2ccc(F)cc2)C(=O)O1	-8%	?	-2%	13%	10%[10 µM]
COC(=O)c1c(NC(=O)COC(=O)c2ccc(O)cc2)sc2c1CCCCC2	-6%	?	18µM*	?	?
O=C1SCCC1NS(=O)(=O)c1ccccc1[N+](=O)[O-] (stereo not drawn)	19µM*	?	3%	-1%	-8%
CC(=O)OC[C@@H]1O[C@H](C/C=N\O[C@@H](C)CN2CCCc3nc(C)c(C)cc32)C=C[C@@H]1OC(C)=O	.	?	7%[10 µM]	-7%	-17%[10 µM]
SMILES	PLK1 PBD block	ALDH1A1 block	VP16 counter	Sfp PPTase inh	RORgamma inh
O=C(Nc1ccccc1Br)c1ccc(OC(=S)N2CCOCC2)cc1	30µM*	-1%	9%	5%	11%
CC1=NOC(=O)/C1=C\c1ccc(-c2cccc(Cl)c2)o1	0.53µM*	?	?	20µM*	?
Cc1ccccc1NC(=O)Nc1nc(C(N)C2CCCCC2)cs1 (stereo not drawn)	-4%	.	.	.	.
COc1cccc(CN2CCSCC2)c1	-3%	?	3%	-20%	-16%
COc1ccc(NC(=O)CSc2nnc(CNC(=O)COc3ccc(Cl)cc3)o2)c(OC)c1	-9%	2%	0%	28%	22%
Cc1ccc(S(=O)(=O)N2CCC(C(=O)O)(c3ccccc3)CC2)cc1	.	1%[13.5 µM]	.	.	.
COc1ncc2nc(-c3cc(F)cc(F)c3)c(=O)n(CCC#N)c2n1	.	?	7%	3%	8%
O=S(=O)(c1ccc2c(c1)CCN2)N1CCCC1	-8%	.	.	.	.
CC[C@H](C)[C@H](NC(=O)[C@H](CCCN=C(N)N)NC(=O)[C@H](CCCN=C(N)N)NC(=O)[C@H](CC(C)C)NC(=O)[C@H](Cc1ccccc1)NC(=O)CNC(=O)CN)C(=O)N[C@@H](CCCN=C(N)N)C(=O)N1CCC[C@H]1C(=O)N[C@@H](CCCCN)C(=O)N[C@@H](CC(C)C)C(=O)N[C@@H](CCCCN)C(=O)O	.	7%	.	17%	.
Cc1ccc(Oc2c(C(N)=O)cc([N+](=O)[O-])cc2[N+](=O)[O-])cc1	21µM*	?	2.5µM*	?	2.8µM*
O=C(NNc1nc2ccccc2s1)Nc1ccc(F)cc1	-14%	.	?	100µM*	-89%
CC(C)C[C@@H](CN1CCC[C@@H]1CN1C(=S)NC[C@@H]1Cc1ccc(O)cc1)N1C[C@H](Cc2ccc(O)cc2)N(CC2CCCCCC2)C1=S	-12%	.	.	.	.
COc1ccccc1CNC(=O)CSc1nn2c(=O)c(C(C)(C)C)nnc2s1	-6%	-8%	?	24%	10µM*
CCOC(=O)N1CCC(N2C(=O)c3ccccc3C2Nc2ccc(S(=O)(=O)N(CC)CC)cc2)CC1 (stereo not drawn)	-5%	0.2µM*	-1%	13%	29%
CCOc1ccc2c(c1)[nH]c(=S)n2C	13µM*	.	?	18µM*	8.9µM*
[C-]#[N+]c1cc(-c2ccncc2)c(C)[nH]c1=O	.	-9%	.	-2%	.
NCCS	?	-9%	-6%	79µM*!	17%
CC1C=CCCOC1c1ccccc1 (stereo not drawn)	.	-2%[13.5 µM]	8%[10 µM]	4%	8%[10 µM]
CCC1CCCCN1C(=O)COC(=O)c1cc(Br)ccc1Cl (stereo not drawn)	-11%	?	-7%	10%	-12%
CC(=O)N1CCc2ccc(C(=O)CN3CCN(c4cccc(C)c4C)CC3)cc21	.	8.9µM*	-7%	-4%	-1%
CCC(C(=O)N1CCN(c2ncccn2)CC1)c1ccccc1 (stereo not drawn)	24µM*	.	-2%	19%	-33%
Cc1nc2ccccc2c(C)c1C(=O)c1ccccc1	24µM*	5%	2%	13%	-13%
O=C(Nc1cccc(C(F)(F)F)c1)c1cccnc1N1CCN(CCO)CC1	-1%	-2%	-6%	15%	7%

Bioassay records: PubChem BioAssay, National Center for Advancing Translational Sciences (NCATS)
